High-throughput results deposited in PubChem by several laboratories.
Efflux pump mplx – antifungal efflux pump inhibition, Nile Red retention; S. cerevisiae Candida pump triplex; inhibition, % at 10 µM; 0.44% of 330,000 active;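 active = plate passing quality check with inhibition over a set limit, or well fluorescence over plate mean plus 4 SD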;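 also: Nile Red retained in pooled yeast measured as flow cytometry median fluorescence; 0% = buffer negative control and 100% = Enniatin B positive control; higher means more Nile Red kept so more efflux inhibition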
NLRP3 yeast inh – NALP3 inhibition in yeast | Yeast reconstituted NLRP3/ASC/caspase-1, beta-gal luminescence, 24 h | inhibition, % at 10 µM | 0.39% of 330,000 active | AID 2825;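 active = inhibition of 50% or more; inactive = inhibition below 50%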;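 also: plate controls were induced DMSO wells for no effect and uninduced yeast grown without galactose for full effect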
PolyA inhibitor – yeast polyadenylation inhibition | activity score, % at 12 µM | S. cerevisiae SKY197-pL101 polyadenylation reporter, beta-gal luminescence; efflux-impaired pdr1/pdr3 knockout yeast; score 100 = 6 SD above DMSO | 0.02% of 300,000 active | AID 1875;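 active = lowest replicate activity score at least 50, where 100 means six control SD above control mean; inconclusive = lowest score under 50 but half or more replicates reach 50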;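 also: yeast exposed to compound for 9 h at 30 °C; higher score means more reporter readthrough which indicates perturbed polyadenylation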
GASC-1 inh – blocks human GASC-1 demethylase activity | Q9H3R0 | GST-JMJD2C(1-420) H3K9me3 demethylation, DELFIA europium | inhibition, % at 2.35 µM | 0.069% of 330,000 active | AID 2099;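 active = more than half of a compound's replicate wells show inhibition beyond 50%, single wells judged on their own value; inconclusive = some, but no more than half, of replicates pass 50% inhibition; inactive = no replicate passes 50% inhibition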;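 also: signal counts dimethyl H3K9 product captured on neutravidin plate; 0% = median of DMSO wells and 100% = 0.3 times that DMSO median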
NALP1 inh – blocks the NALP1 inflammasome reconstituted in yeast; S. cerevisiae NALP1/ASC/caspase-1 growth, X-gal OD620, 72 h; inhibition, % at 10 µM; 0.61% of 280,000 active; AID 2071; in the data active = inhibition mostly above about 24%, no sharp cut-off; inactive = mostly below about 32%
HDAC3 inh – inhibitors of human histone deacetylase 3 | recombinant HDAC3, fluorogenic peptide/trypsin coupled, fluorescence | 0.15% of 320,000 active | AID 2718 | O15379 | inhibition, % at 8.3 µM; in the data active = inhibition above about 26%, passing the limit was not always enough; inconclusive = no clear call, values can overlap the other calls
Target sequence (O15379 whole entry, looked up): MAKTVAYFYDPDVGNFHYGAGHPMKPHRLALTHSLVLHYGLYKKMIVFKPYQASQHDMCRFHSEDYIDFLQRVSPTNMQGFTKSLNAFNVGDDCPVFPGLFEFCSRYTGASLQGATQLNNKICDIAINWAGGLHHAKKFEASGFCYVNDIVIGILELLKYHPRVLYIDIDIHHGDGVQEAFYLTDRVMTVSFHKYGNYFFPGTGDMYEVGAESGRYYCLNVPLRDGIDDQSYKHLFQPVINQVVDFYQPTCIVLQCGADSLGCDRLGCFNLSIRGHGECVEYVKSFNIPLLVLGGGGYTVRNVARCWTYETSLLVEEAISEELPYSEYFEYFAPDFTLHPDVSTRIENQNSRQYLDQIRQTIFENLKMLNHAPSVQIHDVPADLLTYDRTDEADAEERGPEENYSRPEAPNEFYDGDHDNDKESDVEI
Numbers without * were called inactive; ! = a repeat was not active. This is a sample that favours compounds with a hit; in the whole collection about 1.5% have one here.

Screening Cc1cc(C)c(S(C)(=O)=O)c(Oc2ccc(C(C)(C)C)cc2)n1 returned Efflux pump mplx 0, NLRP3 yeast inh 16, PolyA inhibitor 0, GASC-1 inh 0, NALP1 inh 30* and HDAC3 inh -10.
Screening Cc1ccc(CNC(=O)Nc2ccc3c(c2)N(C)C(=O)CS3)cc1 returned Efflux pump mplx 0, NLRP3 yeast inh 27, PolyA inhibitor 7, GASC-1 inh 6, NALP1 inh 31* and HDAC3 inh 2.
Cc1ccc(-n2c(SCC(=O)N3CC(=O)Nc4ccccc43)nc3ccccc3c2=O)cc1 was read as Efflux pump mplx 0, NLRP3 yeast inh 8, PolyA inhibitor -11, GASC-1 inh -8, NALP1 inh 38 and HDAC3 inh 2.
`O=S(=O)(NC1CCCCC1)c1ccc(Cl)s1` gave Efflux pump mplx 0, NLRP3 yeast inh 50, PolyA inhibitor -23, GASC-1 inh 3, NALP1 inh 41* and HDAC3 inh 6.
Screening O=C(Nc1c(C(=O)N2CCCC2)cnn1-c1ccccc1)c1cccc(F)c1 returned Efflux pump mplx 0, NLRP3 yeast inh 15, PolyA inhibitor 1, GASC-1 inh -7, NALP1 inh -71 and HDAC3 inh 4.
`CC1(C)CC(NC(=O)c2cc(S(=O)(=O)N3CCOCC3)ccc2Cl)CC(C)(C)N1` gave Efflux pump mplx 0, NLRP3 yeast inh 14, GASC-1 inh -14 and HDAC3 inh -9.
Screening Clc1ccc(Cn2ncc3c(NCc4ccccc4)ncnc32)c(Cl)c1 returned Efflux pump mplx 5.5*, NLRP3 yeast inh 20, PolyA inhibitor -31, GASC-1 inh -8, NALP1 inh 34 and HDAC3 inh 13.
For O=C(Nc1ccc(S(=O)(=O)NCc2ccccc2)cc1)C1CCCCC1 the results were Efflux pump mplx 0, NLRP3 yeast inh 4, PolyA inhibitor -12, GASC-1 inh -15, NALP1 inh 32* and HDAC3 inh -1.
O=S(=O)(c1ccc(F)cc1)N1CCN(CC(O)COCc2cccs2)CC1 (centres undefined) was read as Efflux pump mplx 0, NLRP3 yeast inh 0, PolyA inhibitor 10, GASC-1 inh -8, NALP1 inh 19 and HDAC3 inh -2.
`CCOc1ccc(C(=O)Nc2ccccc2N2CCN(C(=O)c3ccccc3)CC2)cc1[N+](=O)[O-]` gave Efflux pump mplx 1, NLRP3 yeast inh -3, PolyA inhibitor 14, GASC-1 inh 2, NALP1 inh 24 and HDAC3 inh -1.
`CNCCCC12CCC(c3ccccc31)c1ccccc12` gave Efflux pump mplx 0, NLRP3 yeast inh 36, PolyA inhibitor -13, GASC-1 inh 4, NALP1 inh 29*! and HDAC3 inh -9.
`CC(=O)Nc1ccc2[nH]c3ccccc3c2c1` gave Efflux pump mplx 0, NLRP3 yeast inh 10, PolyA inhibitor 17, GASC-1 inh 8, NALP1 inh 6 and HDAC3 inh 1.
For CC1CCN(S(=O)(=O)c2ccc3[nH]c(=O)[nH]c3c2)CC1 the results were Efflux pump mplx 0, NLRP3 yeast inh 13, PolyA inhibitor 8, GASC-1 inh 58*, NALP1 inh -5 and HDAC3 inh -1.
C#CCSc1cc(C(F)(F)F)nc(-c2ccccn2)n1 was read as Efflux pump mplx 0, NLRP3 yeast inh 18, PolyA inhibitor -8, GASC-1 inh -6, NALP1 inh -14 and HDAC3 inh -4.
For O=C(NCc1ccccn1)C1CCCN(S(=O)(=O)c2cccc3nsnc23)C1 (centres undefined) the results were Efflux pump mplx 0, NLRP3 yeast inh 1, PolyA inhibitor 14, GASC-1 inh 0, NALP1 inh 32* and HDAC3 inh 4.
`Cc1ccc(-c2ccc(/C=C(\C#N)C(=O)Nc3cc(C)nn3-c3ccccc3)o2)cc1` gave Efflux pump mplx 1.5*, NLRP3 yeast inh 26, PolyA inhibitor -21, GASC-1 inh 7, NALP1 inh 24 and HDAC3 inh 1.
Cn1nc(C(=O)Nc2cccc(S(N)(=O)=O)c2)c2ccccc2c1=O was read as Efflux pump mplx 0, NLRP3 yeast inh 8, PolyA inhibitor -14, GASC-1 inh 2, NALP1 inh 40* and HDAC3 inh 3.
`CCc1nc(SCC(=O)c2ccc3c(c2)OCCO3)c2ccccc2n1` gave Efflux pump mplx 0, NLRP3 yeast inh 28, PolyA inhibitor -10, GASC-1 inh -3, NALP1 inh 43 and HDAC3 inh 34*.
Screening Clc1ccc2c(N/N=C/c3cccc(Br)c3)ccnc2c1 returned Efflux pump mplx 0, PolyA inhibitor -29, GASC-1 inh -1, NALP1 inh 47* and HDAC3 inh -3.
`COCCNC(=S)N1CCc2cc(OC)c(OC)cc2C1COc1ccc(F)cc1` (centres undefined) gave Efflux pump mplx 0, NLRP3 yeast inh 2, PolyA inhibitor 5, GASC-1 inh -4, NALP1 inh -10 and HDAC3 inh -2.
Screening CCOC(=O)CSc1n[nH]c(NC(=O)NC(C)C)n1 returned Efflux pump mplx 0, NLRP3 yeast inh 2, PolyA inhibitor -3, GASC-1 inh 18, NALP1 inh 1 and HDAC3 inh -11.
Screening O=C(COC(=O)c1c[nH]c2ccccc12)NC1CCCCC1 returned Efflux pump mplx 0, NLRP3 yeast inh 0, GASC-1 inh 1 and HDAC3 inh -1.
Screening O=C(c1nc2n(n1)C(c1ccc(Cl)cc1)C=C(c1ccccc1)N2)N1CCOCC1 (centres undefined) returned Efflux pump mplx 0, NLRP3 yeast inh -23, PolyA inhibitor 3, GASC-1 inh -8, NALP1 inh 31* and HDAC3 inh -1.
Screening Cc1c(C(=O)Nc2ccccc2)cnn1-c1ccccc1 returned Efflux pump mplx 0, NLRP3 yeast inh 48, PolyA inhibitor -10, GASC-1 inh 5 and HDAC3 inh -5.
For CCCOc1ncnc2c1[nH]c1ccc(OC)cc12 the results were Efflux pump mplx 0, NLRP3 yeast inh 32, PolyA inhibitor -6, GASC-1 inh 3 and NALP1 inh 9.
For Cc1ccc(C2=NCCn3nc4cc([N+](=O)[O-])ccc4c32)cc1 the results were Efflux pump mplx 0, NLRP3 yeast inh 25, PolyA inhibitor 9, GASC-1 inh -1 and HDAC3 inh 5.
`CCC(=O)N1CCc2cc(S(=O)(=O)NCCC(=O)Nc3cc(C)cc(C)c3)ccc21` gave Efflux pump mplx 0, NLRP3 yeast inh 15, PolyA inhibitor 20, GASC-1 inh 4, NALP1 inh 11 and HDAC3 inh -5.
Brc1c(-c2ccccc2)nc2n1Cc1ccccc1-2 was read as Efflux pump mplx 0, NLRP3 yeast inh 27, PolyA inhibitor -28, GASC-1 inh 4, NALP1 inh 13 and HDAC3 inh 4.
